ALR inh – inhibitors of human sulfhydryl oxidase ALR | inhibition, % (concentration not given with the values) | purified ALR, DTT oxidation, H2O2 HRP-luminol luminescence | hit rate 3.8% among 290,000 | AID 485317;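 active means mean replicate inhibition above about 79%, with every replicate also reaching it, limit read from the data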
CDK5 p35 inh – blocks human CDK5/p35 kinase activity; Q00535+Q15078; Recombinant CDK5/p35, ADP-Glo luminescence, 60 min; inhibition, % at 10 µM; hit rate 0.01% among 330,000; AID 488839;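 active means highest replicate inhibition of at least 50% and at least 75% of replicates reaching 50%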
NSD2 HMT inh – blocks human histone methyltransferase NSD2. O96028. NSD2 peptide methylation, AlphaScreen, 120 min. inhibition, % at 12.5 µM. hit rate 0.54% among 310,000. AID 743445; in the data active means inhibition above about 50%
CASP6 VEID inh – blocks human caspase-6 cleavage activity. inhibition, % at 12.5 µM. hit rate 0.53% among 350,000. purified caspase-6, Z-VEID-R110 cleavage fluorescence. AID 686996;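 active means mean inhibition across replicates at least about 35%, with every replicate also reaching that limit, limit read from the data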
Mot1-301 SUMO – inhibitors of SUMOylation pathway: yeast Mot1-301 growth rescue. S. cerevisiae Mot1-301 growth rescue, ATP luminescence, 38.5C; percent above DMSO median, 100 means doubled. growth rescue, % at 18.8 µM. hit rate 1% among 320,000. AID 2716;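 active means every valid replicate shows activation above 250% relative to neutral control wells; inactive means the rest, any valid replicate at or below 250%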
N-glyco inh – N-linked glycosylation inhibition. hit rate 0.23% among 360,000. D54 ERlucT glycosylation luciferase reporter, 24 h; percent of 100 nM tunicamycin response. reporter increase, % at 12.5 µM;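 active means mean luciferase reporter signal, scaled so untreated is 0 and the glycosylation-blocking control 100, at or above a set limit in every replicate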;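 further: luciferase carries N-glycosylation sites so blocking glycosylation raises the light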
Numbers stand for hits; - = inactive; . = not tested or not shown. An excerpt weighted towards active compounds, which were near 3.9% of everything screened.

SMILES	ALR inh	CDK5 p35 inh	NSD2 HMT inh	CASP6 VEID inh	Mot1-301 SUMO	N-glyco inh
O=C(Nc1ccc(Br)cc1)C1CCCC1	-	-	-	-	333.1	-
O=C1[C@H]2[C@@H](c3ccc(F)cc3)N3C(=O)N(c4cccc(F)c4)C(=O)[C@@]3(Cc3ccccc3)[C@H]2C(=O)N1C1CCCCC1	-	-	.	.	-	-
Cc1nc(-c2ccc(S(=O)(=O)N3CCOCC3)cc2)cs1	93	-	-	-	-	-
CCS(=O)(=O)N1CC(=O)N2[C@@H](CO)[C@H](c3ccc(C#Cc4ccc(F)cc4)cc3)[C@@H]2C1	.	.	.	-	.	.
Cc1ccc(-c2csc(N)n2)cc1	.	-	-	-	.	-
Cc1ccc(/C=N\Nc2nc3ccc(Cl)cc3[nH]2)o1	95.4	-	-	-	-	-
O=C(NNc1ccc([N+](=O)[O-])cc1[N+](=O)[O-])c1ccco1	98	-	-	.	-	-
C[C@@H]1CN([C@H](C)CO)S(=O)(=O)c2ccc(C#CCN(C)C)cc2O[C@H]1CN(C)Cc1cccnc1	.	.	.	-	.	.
CN1CCCC(OC(=O)c2cc(Br)ccc2Cl)C1 (stereo unspecified)	-	-	-	-	260	-
O=S(=O)(c1ccc2ccccc2c1)N1CCN=C1SCc1cccnc1	99	-	-	.	.	-
Cc1nn2c(NCCCN(C)C)c3c(nc2c1-c1ccccc1)CCC3	88	-	-	.	-	-
Fc1ccccc1-c1ccc(/C=N/Nc2nc3ccccc3[nH]2)o1	-	-	-	-	-	-
Cc1noc(C)c1CSc1ccc(Br)cc1	-	-	-	-	-	-
CC(C)C[C@H](NC(=O)c1[nH]cnc1C(=O)Nc1ccc(CNC(=O)OC(C)(C)C)cc1)C(=O)OCc1ccccc1	-	-	.	-	325	-
CC(C)C#Cc1cnc2c(c1)C(=O)N([C@@H](C)CO)C[C@H](C)[C@H](CN(C)Cc1cncnc1)O2	.	.	.	-	.	.
CC1CCN(C2(O)C(=O)Nc3ccc([N+](=O)[O-])cc32)CC1 (stereo unspecified)	-	-	-	.	-	-
COCC(=O)N1[C@H](CO)[C@H](c2ccccc2)C12CN(C(=O)Nc1ccccc1F)C2	.	.	.	-	.	.
COc1ccc2c3c([nH]c2c1)[C@@H](CO)N(C(=O)c1ccc(F)cc1)CC31CN(C(=O)NC(C)C)C1	.	.	.	-	.	.
C/C(=N/Nc1ccc([N+](=O)[O-])cc1)c1ccc(C)cc1C	98	-	-	-	-	-
O=C(NNS(=O)(=O)c1ccc(C(=O)NC2CCCC2)cc1)c1ccncc1	98.5	-	-	-	-	-
Cc1cccc(N2CCN(C(=O)CC(NC(=O)c3ccccc3Cl)c3ccccc3)CC2)c1C (stereo unspecified)	-	-	-	-	-	-
CN(C)S(=O)(=O)c1ccc(N2CCCC2)c(C(=O)Nc2ccc(N3CCOCC3)cc2)c1	-	-	-	.	-	-
O=C1NN(c2ccccc2)C(=O)/C1=C\c1ccc(-c2cc([N+](=O)[O-])ccc2O)o1	.	-	-	-	.	-
CC1CCCCC1NC(=O)c1ccncc1 (stereo unspecified)	-	-	-	-	-	-
Cc1cc(C(=O)Nc2nnc(C3CCCCC3)s2)no1	86.4	-	-	.	-	-
SMILES	ALR inh	CDK5 p35 inh	NSD2 HMT inh	CASP6 VEID inh	Mot1-301 SUMO	N-glyco inh
COCc1cc(Sc2ccc(Br)cc2)nc(-c2ccccc2)n1	99.5	-	-	.	-	-
C[C@@H]1CN([C@H](C)CO)C(=O)c2cccc(NC(=O)Nc3ccc(F)cc3)c2O[C@H]1CN(C)Cc1ccncc1	.	.	.	-	.	.
CO[C@H]1CN(C)C(=O)c2ccc(NC(=O)C3CC3)cc2OC[C@@H](C)N(CC2CCCC2)C[C@@H]1C	.	.	.	-	.	.
O=C(C[C@@H]1CC[C@H](NC(=O)Nc2ccc(C(F)(F)F)cc2)[C@H](CO)O1)NCc1ccccn1	.	.	.	-	.	.
CCCCCCCCC(=O)NNC(=O)c1c(O)c2ccccc2n(CCC)c1=O	-	-	-	-	312	-
O=[N+]([O-])c1ccc(S(=O)(=O)Nc2nc(-c3ccccc3)cs2)cc1	-	-	-	-	-	-
Cc1cccc(NC(=O)CC(=O)Nc2cccc(C)c2)c1	-	-	-	-	-	-
Cc1ccc(N=Cc2ccc(N(C)C)cc2)cc1	-	-	-	.	-	-
CN(C)CCCNC(=O)C[C@H]1CC[C@H](NC(=O)c2ccccc2F)[C@H](CO)O1	.	.	.	-	.	.
Nc1nc(-c2ccc3ccccc3c2)cs1	98	-	-	-	-	-
CC(=O)c1cccc(Nc2c3c(nc4ccccc24)CCC3)c1	-	-	-	-	-	51
Cc1cc(NC(=O)c2ccco2)sc1C	98	-	-	-	-	-
CCN(CC)C(=O)Cn1c(=O)oc2ccccc21	-	-	-	-	389.1	-
C[C@@H]1CCCCO[C@@H](CN(C)C(=O)c2ccccc2)[C@@H](C)CN([C@@H](C)CO)C(=O)c2cc(NS(C)(=O)=O)ccc2O1	.	.	.	-	.	.
COc1ccccc1N1CCN(C(=O)CCNS(=O)(=O)c2cc(Br)cnc2N)CC1	99	-	-	-	-	-
CCN1CCN(CCCNC(=O)CS(=O)(=O)Cc2nc(-c3cccc(OC)c3)oc2C)CC1	90.5	-	-	-	-	-
Cc1cc(SCC(=O)N/N=C/c2ccc(O)c(O)c2O)c(C)cc1Br	95.2	-	.	.	-	-
O=C(C(=O)c1ccc(O)cc1)c1ccccc1	-	-	-	-	356.3	-
Cc1cc2[nH]c(=S)[nH]c2cc1C	98.8	-	-	-	-	-
O=C(Nc1ccccc1N1CCOCC1)c1cccc(F)c1	96	-	-	-	-	-
Cc1ccc(-c2nc(-c3ccccn3)sc2CC(=O)O)cc1	99.4	-	-	-	327.9	-
CC1CN(S(=O)(=O)c2cccc(-c3csc(-c4ccccc4)n3)c2)CC(C)O1 (stereo unspecified)	98	-	-	.	-	-
CCCOc1cc2c(C#N)c(N3CCCC3)nc(N)c2c(N)n1	-	-	.	39	-	-
COc1cccc(/C=N/NC(=O)c2ccc3nc[nH]c3c2)c1	92.6	-	-	-	-	-
C[C@H](CO)N1C[C@H](C)[C@H](CN(C)C)Oc2ccc(NC(=O)CCCCCC(=O)Nc3ccccc3N)cc2CC1=O	.	.	.	-	.	.
O=S(=O)(c1ccc2c(c1)CCN2)N1CCOCC1	77.7	-	-	-	-	-
CCn1cc(C(=O)N2CCCC2)c(=O)c2cc(S(=O)(=O)N3CC(C)CC(C)C3)ccc21 (stereo unspecified)	-	-	-	-	303	-
CC=Cc1ccc2n(c1=O)C[C@@H]1[C@@H](CO)[C@H](C(=O)NCC3CC3)[C@H]2N1CC1CCOCC1 (mixture of isomers)	.	.	.	-	.	.
